# ± gives the standard deviation of the averaged measurements. The full ranking holds about 4,100 sequences; the median of “relative kcat/Km (krel) vs genomic leader AAAGAU” is about 1.7, and the highest 2% start at about 6.5. What follows is part of a selection rich in the highest values, with near analogues and random picks from the rest.
# Target: T1, E. coli RNase P holoenzyme (M1 P RNA + rnpA protein) (UniProt P0A7Y8)
# T1 sequence: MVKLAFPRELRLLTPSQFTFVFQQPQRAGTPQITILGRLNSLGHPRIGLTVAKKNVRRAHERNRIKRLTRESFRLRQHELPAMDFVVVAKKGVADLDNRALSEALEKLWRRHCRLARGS
# Experiment: relative kcat/Km (krel) vs genomic leader AAAGAU (relative (reference leader = 1)); higher = faster RNase P cleavage
# Procedure: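 HTS-Kin: a pool of ptRNA-Met (21C construct) with all 4096 combinations of 5' leader nucleotides N(-6) to N(-1) was processed in vitro by E. coli RNase P (P RNA + rnpA/C5 protein) under multiple-turnover conditions at 37 C, pH 8, 17.5 mM MgCl2. Residual substrate was Illumina-sequenced at several fractions reacted, and relative kcat/Km (krel) was computed by internal competition kinetics, calibrated to the genomic leader (AAAGAU = 1). The listed hexamer is the varied N(-6)..N(-1) leader (DNA letters), and it sits between a fixed 5' stem-loop flank (GCAUGCACGAAAGUGCGUGCUAUGAA) and the mature tRNA-Met starting GGCUACGUAGCUCAGUUGG. Two technical replicates are averaged.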
# [1] = fraction of substrate reacted: ~9-10% (9.79% repeat 1, 9.1% repeat 2)
# [2] = fraction of substrate reacted: ~13-16% (15.68% repeat 1, 13.17% repeat 2)
# [3] = fraction of substrate reacted: ~26-29% (28.66% repeat 1, 26.4% repeat 2)
sequence,measurement,setting,value
GATCAT,relative kcat/Km,[1],2.26 ± 0.96
same,relative kcat/Km,[2],3.62 ± 0.21
same,relative kcat/Km,[3],5.17 ± 1.7
ATCATA,relative kcat/Km,[1],3.61 ± 1.8
same,relative kcat/Km,[2],4.31 ± 0.3
same,relative kcat/Km,[3],5.9 ± 2.2
TGATTC,relative kcat/Km,[1],1.39 ± 0.61
same,relative kcat/Km,[2],2.97 ± 1.2
same,relative kcat/Km,[3],3.89 ± 1.8
TTGAGA,relative kcat/Km,[1],2.45 ± 0.5
same,relative kcat/Km,[2],2.31 ± 0.38
same,relative kcat/Km,[3],3.09 ± 0.91
TCAGCT,relative kcat/Km,[1],1.54 ± 0.23
same,relative kcat/Km,[2],0.491 ± 0.47
same,relative kcat/Km,[3],1.24 ± 0.075
ATCGAG,relative kcat/Km,[1],2.14 ± 2.1
same,relative kcat/Km,[2],1.29 ± 0.12
same,relative kcat/Km,[3],3.85 ± 0.66
CGCTAG,relative kcat/Km,[1],2.34 ± 1.3
same,relative kcat/Km,[2],2.43 ± 1
same,relative kcat/Km,[3],3.4 ± 0.31
CGTATA,relative kcat/Km,[1],2.37 ± 0.34
same,relative kcat/Km,[2],2.75 ± 0.17
same,relative kcat/Km,[3],3.94 ± 1.5
GAGGTG,relative kcat/Km,[3],0.61 ± 0.57
CATCGT,relative kcat/Km,[3],1.54 ± 1.2
GGTTCA,relative kcat/Km,[1],1.01 ± 0.77
same,relative kcat/Km,[2],0.431 ± 0.36
same,relative kcat/Km,[3],1.26 ± 0.44
TCGCAT,relative kcat/Km,[1],2.12 ± 0.11
same,relative kcat/Km,[2],3.11 ± 0.57
same,relative kcat/Km,[3],5.13 ± 2.3
GTTAAG,relative kcat/Km,[2],1.6 ± 0.16
same,relative kcat/Km,[3],2.65 ± 0.77
TTTTAC,relative kcat/Km,[1],3.74 ± 1.1
same,relative kcat/Km,[2],4.76 ± 1.2
same,relative kcat/Km,[3],7.2 ± 3.2
CTCTCG,relative kcat/Km,[1],1.91 ± 1.5
same,relative kcat/Km,[2],1.68 ± 0.37
same,relative kcat/Km,[3],3.31 ± 0.37
CGGACA,relative kcat/Km,[1],0.696 ± 0.1
same,relative kcat/Km,[2],0.739 ± 0.49
same,relative kcat/Km,[3],0.747 ± 0.23
TACCGC,relative kcat/Km,[1],3.15 ± 1.3
same,relative kcat/Km,[2],4.16 ± 0.76
same,relative kcat/Km,[3],6.03 ± 2.5
GCCGTA,relative kcat/Km,[1],2.27 ± 0.21
same,relative kcat/Km,[2],2.93 ± 0.69
same,relative kcat/Km,[3],3.66 ± 1.4
ATAGTC,relative kcat/Km,[1],1.61 ± 0.89
same,relative kcat/Km,[2],1.42 ± 1
same,relative kcat/Km,[3],1.68 ± 0.75
ATGTCA,relative kcat/Km,[1],1.69 ± 0.74
same,relative kcat/Km,[2],1.97 ± 0.16
same,relative kcat/Km,[3],2.71 ± 1
AACTAT,relative kcat/Km,[1],3.41 ± 0.78
same,relative kcat/Km,[2],4.44 ± 0.83
same,relative kcat/Km,[3],6.43 ± 3.1
ATCTGA,relative kcat/Km,[1],3.86 ± 1.9
same,relative kcat/Km,[2],3.98 ± 0.23
same,relative kcat/Km,[3],6.19 ± 2.2
GGTCAC,relative kcat/Km,[1],2.53 ± 0.97
same,relative kcat/Km,[2],2.2 ± 0.29
same,relative kcat/Km,[3],3.14 ± 0.83
CACGAT,relative kcat/Km,[1],1.78 ± 0.53
same,relative kcat/Km,[2],2.22 ± 0.33
same,relative kcat/Km,[3],3.42 ± 1.1
ACGCAC,relative kcat/Km,[1],1.83 ± 0.3
same,relative kcat/Km,[2],2.12 ± 0.95
same,relative kcat/Km,[3],3.59 ± 1.2
GTCAAG,relative kcat/Km,[1],1.75 ± 0.96
same,relative kcat/Km,[2],2.63 ± 0.65
same,relative kcat/Km,[3],5.35 ± 2.1
TCCTCC,relative kcat/Km,[1],3.65 ± 1.8
same,relative kcat/Km,[2],4.58 ± 1.2
same,relative kcat/Km,[3],6.57 ± 2.7
CTCTTA,relative kcat/Km,[1],2.98 ± 0.098
same,relative kcat/Km,[2],4.69 ± 1.5
same,relative kcat/Km,[3],6.21 ± 2.8
TGCATT,relative kcat/Km,[1],0.949 ± 0.79
same,relative kcat/Km,[2],1.93 ± 1.2
same,relative kcat/Km,[3],2.68 ± 1.7
CACAAA,relative kcat/Km,[1],3.35 ± 0.11
same,relative kcat/Km,[2],4.93 ± 1.2
same,relative kcat/Km,[3],6.59 ± 2.9
CTCTCA,relative kcat/Km,[1],3.31 ± 1.3
same,relative kcat/Km,[2],4.49 ± 0.63
same,relative kcat/Km,[3],5.72 ± 1.9
CTCTGG,relative kcat/Km,[1],0.652 ± 0.17
same,relative kcat/Km,[3],1.31 ± 0.49
GACGAG,relative kcat/Km,[2],1.49 ± 0.19
same,relative kcat/Km,[3],3.3 ± 0.29
AATCAT,relative kcat/Km,[1],3.17 ± 2
same,relative kcat/Km,[2],2.88 ± 0.24
same,relative kcat/Km,[3],4.38 ± 1.7
AGCTAC,relative kcat/Km,[1],1.27 ± 0.29
same,relative kcat/Km,[2],3.3102 ± 0.0027
same,relative kcat/Km,[3],4.78 ± 1.9
TAAACA,relative kcat/Km,[1],1.85 ± 0.81
same,relative kcat/Km,[2],1.35 ± 0.24
same,relative kcat/Km,[3],1.75 ± 0.52
CGGAGG,relative kcat/Km,[1],0.395 ± 0.29
TAGGTG,relative kcat/Km,[3],0.812 ± 0.66
GTCGAG,relative kcat/Km,[1],2.05 ± 1.5
same,relative kcat/Km,[2],2.123 ± 0.001
same,relative kcat/Km,[3],4.03 ± 1.6
AGCCTA,relative kcat/Km,[1],2.05 ± 0.87
same,relative kcat/Km,[2],1.97 ± 0.57
same,relative kcat/Km,[3],2.57 ± 0.69
GTATAC,relative kcat/Km,[1],3.66 ± 2.2
same,relative kcat/Km,[2],4.72 ± 0.97
same,relative kcat/Km,[3],6.65 ± 2.7
ATCGAC,relative kcat/Km,[1],3.59 ± 0.99
same,relative kcat/Km,[2],4.75 ± 0.93
same,relative kcat/Km,[3],6.92 ± 2
GGGATA,relative kcat/Km,[2],0.415 ± 0.34
CGCTGG,relative kcat/Km,[1],0.49 ± 0.25
AATTTA,relative kcat/Km,[1],1.65 ± 0.69
same,relative kcat/Km,[2],1.63 ± 0.14
same,relative kcat/Km,[3],2.33 ± 0.76
CTCAGC,relative kcat/Km,[1],4.51 ± 1.9
same,relative kcat/Km,[2],5.37 ± 1.6
same,relative kcat/Km,[3],7.11 ± 2.5
GTCCAA,relative kcat/Km,[1],3.74 ± 1.3
same,relative kcat/Km,[2],4.92 ± 0.95
same,relative kcat/Km,[3],7.96 ± 3
TTCTGA,relative kcat/Km,[1],4.7 ± 2.6
same,relative kcat/Km,[2],5.18 ± 0.91
same,relative kcat/Km,[3],7.63 ± 2.7
CACATT,relative kcat/Km,[1],3.5 ± 1.3
same,relative kcat/Km,[2],4.74 ± 0.66
same,relative kcat/Km,[3],6.23 ± 2.3
TCATAG,relative kcat/Km,[1],1.97 ± 1.4
same,relative kcat/Km,[2],1.66 ± 0.34
same,relative kcat/Km,[3],3.6 ± 0.47

# — the supplement of paper PMC9433436
